{
  "source": "the supplement of paper PMC11150407",
  "note": "Where “and” joins values, the source holds several entries; their conditions need not be identical. Equal entries are not always repeated. About 180 (8.6%) of roughly 2,100 compounds showed an effect of 50% or more. The full list was thinned out, with strong results kept by preference.",
  "data": [
    {"test_system": "MOLM1 and UCSD/AML1 (averaged)", "assay": "cell viability relative to DMSO control (POC); higher = less growth inhibition", "conditions": "1 µM; 72 h", "procedure": "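Primary viability screen in the 3q26 EVI1-high AML cell lines MOLM1 and UCSD/AML1 (1.5e3 cells/well, 384-well), compounds at 1 uM for 72 h. ATP CellTiter-Glo read-out given as percent of viable cells over DMSO control (POC), averaged over duplicates. DMSO was the negative control and 5 uM etoposide the positive control. This mapping covers the MicroSource Spectrum and Selleck anticancer libraries (drug names).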", "values": [
      {"compound": "O=c1c(O)c(-c2ccccc2)oc2cccc(O)c12", "cell viability": "93.1%"},
      {"compound": "CCC(CCC(C)C1CCC2C3CCC4CC(O)CCC4(C)C3CCC12C)C(C)C", "note": "(stereo unspecified)", "cell viability": "89.6%"},
      {"compound": "C=C1C(N)CC2CC1C2(C)C", "note": "(stereo not drawn) [3-AMINO-beta-PINENE]", "cell viability": "96.3%"},
      {"compound": "CC(C)[C@@H]1CC[C@@H](C)CC1=O", "cell viability": "102%"},
      {"compound": "CC(=O)O[C@H]1C(=O)[C@@]2(C)[C@H]([C@H](OC(=O)c3ccccc3)[C@]3(O)C[C@H](OC(=O)[C@H](O)[C@@H](NC(=O)c4ccccc4)c4ccccc4)C(C)=C1C3(C)C)[C@]1(OC(C)=O)CO[C@@H]1C[C@@H]2O", "cell viability": "11.7%"},
      {"compound": "CC(=O)O[C@@]12CO[C@@H]1C[C@H](O)[C@@]1(C)C(=O)[C@H](O)C3=C(C)[C@@H](OC(=O)[C@H](O)[C@@H](NC(=O)OC(C)(C)C)c4ccccc4)C[C@@](O)([C@@H](OC(=O)c4ccccc4)[C@H]21)C3(C)C", "note": "[Docetaxel (Taxotere)]", "cell viability": "14.7%"},
      {"compound": "CC(=O)O[C@H]1C(=O)[C@@]2(C)[C@H]([C@H](OC(=O)c3ccccc3)[C@]3(O)C[C@H](OC(=O)[C@H](O)[C@@H](NC(=O)c4ccccc4)c4ccccc4)C(C)=C1C3(C)C)[C@]1(OC(C)=O)CO[C@@H]1C[C@@H]2O", "note": "[Paclitaxel (Taxol)]", "cell viability": "12.3%"},
      {"compound": "COc1nc(C)cnc1NS(=O)(=O)c1cccnc1-c1ccc(-c2nnco2)cc1", "note": "[Zibotentan (ZD4054)]", "cell viability": "71.2%"},
      {"compound": "Nc1nccc(Oc2ccc(NC(=O)c3c[nH]cc(-c4ccc(F)cc4)c3=O)cc2F)c1Cl", "cell viability": "83.2%"},
      {"compound": "O=C1c2ccccc2C(=O)c2c(O)c(O)cc(O)c21", "cell viability": "83.8%"},
      {"compound": "O=c1c(O)c(-c2ccccc2)oc2cc(O)ccc12", "cell viability": "107%"},
      {"compound": "CC1(C)CC[C@]2(C(=O)O)CC[C@]3(C)C(=CC[C@@H]4[C@@]5(C)CC[C@H](O)[C@@](C)(CO)[C@@H]5CC[C@]43C)[C@@H]2C1", "cell viability": "89.4%"},
      {"compound": "COc1ccc(C(C)=O)c(OC)c1", "cell viability": "91.5%"},
      {"compound": "COC(=O)c1c(C)cc(OC(=O)c2c(C)cc(O)c(C=O)c2O)c(C)c1O", "cell viability": "100%"},
      {"compound": "O=C(NCCCNc1nc(Nc2cccc(NC(=O)N3CCCC3)c2)ncc1I)c1cccs1", "cell viability": "47.6%"},
      {"compound": "C#CC1(O)CC[C@H]2[C@@H]3CCC4=CC(=O)CC[C@@H]4[C@H]3CC[C@@]21CC", "note": "(mixture of isomers)", "cell viability": "69.3%"},
      {"compound": "C[C@@H]1CC[C@H]2C(C)(C)[C@H]3C[C@@]12CC[C@@]3(C)O", "cell viability": "105%"},
      {"compound": "COc1cc2ccc(=O)oc2c(OC)c1OC", "cell viability": "110%"},
      {"compound": "CCCCCCCCCCCCCCC(C(=O)O)C(O)(CC(=O)OC)C(=O)O", "note": "(stereo unspecified)", "cell viability": "87.8%"},
      {"compound": "CN1CCN(c2ccc3nc(-c4c(N)c5c(F)cccc5[nH]c4=O)[nH]c3c2)CC1", "note": "[Dovitinib (TKI-258)]", "cell viability": "26.7%"},
      {"compound": "COc1cc2c(cc1OC)-c1cc3ccc(OC)c(OC)c3c[n+]1CC2", "cell viability": "95.7% and 88.9%"},
      {"compound": "CC(=O)O[C@@H]1CC2C(C)(C)[C@H](O)CC[C@]2(C)C2CC[C@@]3(C)[C@H](c4ccoc4)OC(=O)C4OC43[C@@]21C", "note": "(stereo partly drawn) [alpha-DIHYDROGEDUNOL]", "cell viability": "123%"},
      {"compound": "COc1ccc(-c2coc3c(O)c(OC)ccc3c2=O)cc1", "cell viability": "94.6%"},
      {"compound": "CNC(=O)c1ccc(C)c(-n2c(C)cc(OCc3ccc(F)cc3F)c(Br)c2=O)c1", "cell viability": "87.5%"},
      {"compound": "CO[C@H]1C[C@@H]2CC[C@@H](C)[C@@](O)(O2)C(=O)C(=O)N2CCCC[C@H]2C(=O)O[C@H]([C@H](C)C[C@@H]2CC[C@@H](O)[C@H](OC)C2)CC(=O)[C@H](C)/C=C(\\C)[C@@H](O)[C@@H](OC)C(=O)[C@H](C)C[C@H](C)/C=C/C=C/C=C/1C", "note": "[Rapamycin (Sirolimus)]", "cell viability": "41.5%"},
      {"compound": "CO[C@H]1C[C@@H]2CC[C@@H](C)[C@@](O)(O2)C(=O)C(=O)N2CCCC[C@H]2C(=O)O[C@H]([C@H](C)C[C@@H]2CC[C@@H](OCCO)[C@H](OC)C2)CC(=O)[C@H](C)/C=C(\\C)[C@@H](O)[C@@H](OC)C(=O)[C@H](C)C[C@H](C)/C=C/C=C/C=C/1C", "note": "[Everolimus (RAD001)]", "cell viability": "50.2%"},
      {"compound": "C=CC[C@@H]1/C=C(\\C)C[C@H](C)C[C@H](OC)[C@H]2O[C@@](O)(C(=O)C(=O)N3CCCC[C@H]3C(=O)O[C@H](/C(C)=C/[C@@H]3CC[C@@H](O)[C@H](OC)C3)[C@H](C)[C@@H](O)CC1=O)[C@H](C)C[C@@H]2OC", "cell viability": "85.3%"},
      {"compound": "CO[C@H]1C[C@@H]2CC[C@@H](C)[C@@](O)(O2)C(=O)C(=O)N2CCCC[C@H]2C(=O)O[C@H]([C@H](C)C[C@@H]2CC[C@@H](OC(=O)C(C)(CO)CO)[C@H](OC)C2)CC(=O)[C@H](C)/C=C(\\C)[C@@H](O)[C@@H](OC)C(=O)[C@H](C)C[C@H](C)/C=C/C=C/C=C/1C", "cell viability": "11%"},
      {"compound": "CO[C@H]1C[C@@H]2CC[C@@H](C)[C@@](O)(O2)C(=O)C(=O)N2CCCC[C@H]2C(=O)O[C@H]([C@H](C)C[C@@H]2CC[C@@H](O)[C@H](OC)C2)CC(=O)[C@H](C)/C=C(\\C)[C@@H](O)[C@@H](OC)C(=O)[C@H](C)C[C@H](C)/C=C/C=C/C=C/1C", "cell viability": "44%"},
      {"compound": "O=c1cc(-c2cccc3c2Sc2ccccc2S3)oc(N2CCOCC2)c1", "cell viability": "69.4%"},
      {"compound": "O=C(O)CCCCCCCCCCCC[C@@H]1C=CCC1", "cell viability": "93.9%"},
      {"compound": "CS(=O)(=O)CCCCN=C=S", "cell viability": "84.4%"},
      {"compound": "COc1ccc(-c2oc3cc(OC)c(OC)c(OC)c3c(=O)c2OC)cc1OC", "cell viability": "101%"},
      {"compound": "CC(=O)OCC(=O)[C@@]1(O)CCC2C3CCC4=CC(=O)C=C[C@]4(C)[C@@]3(F)[C@@H](O)C[C@@]21C", "note": "(stereo partly specified)", "cell viability": "78.1%"},
      {"compound": "N#CCNC(=O)c1ccc(-c2ccnc(Nc3ccc(N4CCOCC4)cc3)n2)cc1", "note": "[Momelotinib (CYT387)]", "cell viability": "51.4%"},
      {"compound": "Cc1nc(N)sc1-c1ccnc(Nc2ccc(N3CCOCC3)cc2)n1", "cell viability": "46.7%"},
      {"compound": "O=C(O)c1ccccc1", "cell viability": "98.9%"},
      {"compound": "CC(CCC(=O)O)[C@H]1CCC2C3C[C@H](O)[C@@H]4C[C@H](O)CC[C@]4(C)C3CC[C@@]21C", "note": "(stereo partly drawn) [alpha-HYDROXYDEOXYCHOLIC ACID]", "cell viability": "107%"},
      {"compound": "CC(C)(C)c1cnc(CSc2cnc(NC(=O)C3CCNCC3)s2)o1", "cell viability": "2.81%"},
      {"compound": "Cc1cc(/C=C/c2ccc3cc(N(C)C)ccc3[n+]2C)c(C)n1-c1ccccc1", "cell viability": "29.3%"},
      {"compound": "C[C@@H]1CC[C@@]23CCC4(C)[C@@](C=CC5[C@@]6(C)CC[C@H](O)C(C)(C)C6CC[C@]54C)(OC2=O)C3[C@H]1C", "note": "(stereo partly specified)", "cell viability": "90.8%"}
    ]}
  ]
}
